Among the data in PubChem BioAssay (Tox21) are Potency, outcome and activity change, positive = activation values, retold here.

A short description of experiment [1]: qHTS assay to identify small molecule antagonists of the estrogen related receptor (ERR) signaling pathway from Tox21 library - cell viability counter screen (AID 1224834). Note: nearly all actives have a fitted effect of over 30% in size. Note: potency is the fitted concentration of half-maximal effect. The procedure, abridged: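 CellTiter-Fluor fluorescence measured; ERR cells; 17.5 h compound incubation at 37 C; 30 min reagent step.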
Experiment [2] is described as follows: qHTS assay to identify small molecule agonists of the constitutive androstane receptor (CAR) signaling pathway - cell viability counter screen (AID 1224836). Note: nearly all actives have a fitted effect of over 45% in size. Note: potency is the fitted concentration of half-maximal effect. The procedure, abridged:
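HepG2 cells stably carrying hCAR and a CYP2B6-2.2kb reporter; 15-concentration compounds plus PK11195 (final 0.75 uM), 23 hr at 37 C/5% CO2. Viability read by CellTiter-Fluor fluorescence.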
(In general: In qHTS, concentration-response curves come from the screen itself.)

Experiment [3] in a line: qHTS assay to identify small molecule antagonists of the constitutive androstane receptor (CAR) signaling pathway - cell viability counter screen (AID 1224837). Note: nearly all actives have a fitted effect of over 45% in size. The procedure, abridged:
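Using CellTiter-Fluor, viability is scored in HepG2 cells stably carrying hCAR and a 2.2kb CYP2B6 reporter after 23 hr compound exposure across 15 concentrations, with CITCO present at 50 nM.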

Experiment [4] addresses Nuclear receptor subfamily 1 group I member 3 (Homo sapiens) (UniProt Q14994). In words: qHTS assay to identify small molecule antagonists of the constitutive androstane receptor (CAR) signaling pathway (AID 1224838).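 Note: HepG2 cells stably expressing hCAR with CYP2B6 luciferase reporter stimulated by CITCO; nearly all actives have a fitted effect of over 40% in size.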 The procedure, abridged: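 Reporter luminescence was quantified after 24 h exposure of hCAR/CYP2B6-2.2kb double-stable HepG2 cells to compounds at 15 concentrations in the presence of 50 nM CITCO final.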

Experiment [5] shares this target. In words: qHTS assay to identify small molecule agonists of the constitutive androstane receptor (CAR) signaling pathway (AID 1224839).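 Note: HepG2 cells stably carrying human CAR and a CYP2B6 luciferase reporter; nearly all actives have a fitted effect of over 15% in size.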 The gist of the method:
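HepG2 cells stably co-transfected with hCAR and a CYP2B6-2.2kb luciferase reporter; compounds at 15 concentrations with 0.75 uM PK11195 present. After 24 hr at 37 C, luciferase read by ONE-Glo luminescence.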

Experiment [6] in a line: qHTS assay to identify small molecule antagonists of the estrogen related receptor signaling pathway with the pleiotropic PPARgamma coactivator (PGC) from Tox21 10K library - cell viability counter screen (AID 1224840; active = well fitted cell-killing curve with a large enough effect in the repeat runs, not every such curve was filed as active; note: nearly all actives have a fitted effect of over 40% in size). The procedure, abridged:
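Here the PGC/ERR cells serve as a cytotoxicity control: they are exposed to compounds for 17.5 hours at 37 C, and live-cell signal is quantified using CellTiter-Fluor fluorescence.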

In experiment [7] the target is Thyrotropin receptor (Homo sapiens) (UniProt P16473). Kind of experiment: qHTS assay to identify small molecule agonists of the thyroid stimulating hormone receptor (TSHR) signaling pathway (AID 1224843; calls by dose curve; note: nearly all actives have a fitted effect of over 45% in size). The procedure, abridged: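 HEK293 cells stably bearing the thyrotropin receptor were plated at 800 cells/well and challenged with compound (30 min, RT). Accumulated cAMP was quantified via cAMP-d2 competing for cryptate-tagged antibody.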

The nature of experiment [8]: qHTS assay to identify small molecule agonists of the hypoxia (HIF-1) signaling pathway - cell viability counter screen (AID 1224844; calls by dose curve; note: nearly all actives have a fitted effect of over 50% in size; note: potency is the fitted concentration of half-maximal effect). The gist of the method:
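Multiplexed with the HRE beta-lactamase assay, this viability read used CellTiter-Glo luminescence (30 min, RT) on HRE-bla ME-180 cells treated 17 hrs with compounds in 0.5% dialyzed FBS medium.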

Experiment [9] is described as follows: qHTS assay to identify small molecule agonists of H2AX (AID 1224845; active = well fitted activation curve with a large enough effect in the signal ratio in the repeat runs, not every such curve was filed as active; the % refers to the signal ratio). The gist of the method: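 Phospho-H2AX Ser139 measured by HTRF (ex 320 nm; em 665 and 620 nm) after 24 hr antibody incubation. Compounds, 15 concentrations, 0.76% DMSO, were applied to CHO-K1 cells for 3hr at 37C before lysis.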
Experiment [10] is described as follows: qHTS assay to identify small molecule agonists of the hypoxia (HIF-1) signaling pathway (AID 1224846; active = well fitted activation curve with a large enough effect in the signal ratio in the repeat runs, not every such curve was filed as active; the % refers to the signal ratio). The procedure, abridged:
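Hypoxia-pathway activation was scored as increased beta-lactamase from an HRE-controlled reporter in ME-180 cells; plated at 2,000 cells per well with 0.5% dialyzed FBS, they were exposed 17 hrs to compounds and then given CCF4-AM.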

The nature of experiment [11]: qHTS assay to identify small molecule agonists of H2AX - cell viability counter screen (AID 1224847; calls by dose curve;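 note: wild-type CHO-K1 cells; top concentration of the series differs between compounds; nearly all actives have a fitted effect of over 30% in size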). The procedure, abridged: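 CHO-K1 cells plated overnight at 37C, then exposed 3 h at 37C to compounds at 15 concentrations (0.76% DMSO final). Viability by CellTiter-Glo luminescence after 30 min at room temperature.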
Experiment [12] can be described thus: qHTS RealTime-Glo MT Cell Viability Assay in HepG2 cells - 24 hour (AID 1224867). Note: nearly all actives have a fitted effect of over 50% in size. The procedure, abridged:
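HepG2 cells (600/well) were dispensed with RealTime-Glo reagents, incubated 5 h at 37 °C, then treated with compounds in DMSO for up to 40 h. Nonlytic NanoLuc luminescence reflecting viable cells was read at each stated time point.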

Experiment [13] in a line: qHTS RealTime-Glo MT Cell Viability Assay in HEK293 cells - 32 hour (AID 1224868). Note: nearly all actives have a fitted effect of over 50% in size. Note: potency is the fitted concentration of half-maximal effect. The procedure, abridged: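 HEK293 cells seeded with NanoLuc/prosubstrate reagent, rested 5 h at 37 C, then dosed and kept at 37 C up to 40 h. Nonlytic real-time luminescence from viable cells read at 0, 8, 16, 24, 32 and 40 h.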
Experiment [14] in a line: A CellTox Green Cytotoxicity Assay to monitor cytotoxicity in HEK293 cells - 0 hour (AID 1224869). Note: nearly all actives have a fitted effect of over 50% in size. The gist of the method:
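Seeding of HEK293 cells together with cytotoxicity dye preceded a 5 h incubation at 37 C/5% CO2. Test compounds in DMSO were then added and fluorescence monitored across 40 h.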

Experiment [15] is described as follows: qHTS RealTime-Glo MT Cell Viability Assay in HepG2 cells - 40 hour (AID 1224870). Note: nearly all actives have a fitted effect of over 50% in size. The procedure, abridged:
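Real-time viability: cells seeded at 600 per well together with NanoLuc and cell-permeant prosubstrate, compounds added after 5 h incubation. Luminescence tracked at 0, 8, 16, 24, 32 and 40 h of exposure.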

Experiment [16] is described as follows: qHTS assay to identify small molecule antagonists of the estrogen related receptor signaling pathway with the pleiotropic PPARgamma coactivator (PGC) from Tox21 10K library (AID 1224841; call rule not given here). The gist of the method: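 Each well held 2,000 PGC/ERR cells, pre-incubated six hours (37 C, 5% CO2). Test substances in DMSO were added by pin tool and left for 18 h at 37 C before luciferase detection by One-Glo.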

Experiment [17] can be described thus: qHTS assay to identify small molecule agonists of the estrogen related receptor signaling pathway with the pleiotropic PPARgamma coactivator (PGC) from Tox21 10K library (AID 1224842). Note: nearly all actives have a fitted effect of over 15% in size. The procedure, abridged:
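Luminescence from One-Glo (30 min, room temperature) measured after PGC/ERR cells had 18 h at 37 C with pinned compound (23 nL in DMSO). Cells had been seeded at 2,000 per well and pre-incubated 6 h.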

Experiment [18] can be described thus: qHTS assay to identify small molecule antagonists of the estrogen related receptor (ERR) signaling pathway from Tox21 library (AID 1224848). Note: nearly all actives have a fitted effect of over 50% in size. Note: potency is the fitted concentration of half-maximal effect. The gist of the method:
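Reading was by luminescence 30 min after ONE-Glo addition. Before that, ERR cells at 2,000 per well had rested 6 h at 37 C/5% CO2 and then received pin-tooled compounds in DMSO for 18 h at 37 C.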

Experiment [19] can be described thus: qHTS assay to identify small molecule agonists of the estrogen related receptor (ERR) signaling pathway from Tox21 library (AID 1224849; calls by dose curve; note: nearly all actives have a fitted effect of over 15% in size). As to conditions: ERR reporter cell line, ONE-Glo luciferase, 18 h. The gist of the method: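 Six hours post-seeding at 37 C/5% CO2, ERR cells receive DMSO-solubilised compounds; after 18 h at 37 C, ONE-Glo reagent is applied and luminescence recorded.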

Experiment [20] has as its target Luciferin 4-monooxygenase (Photinus pyralis) (UniProt P08659). In words: qHTS assay to identify small molecule inhibitors of firefly luciferase (AID 1224835). Note: nearly all actives have a fitted effect of over 25% in size. The procedure, abridged: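 Inhibition of purified Photinus luciferase is measured by luminescence. Substrate levels (D-luciferin, ATP) sit at their KM values. Each compound is tested in a concentration series.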

Several values for one entry are separate records, joined by “and”; a condition that tells them apart may be missing. Identical values can stand only once. Inconclusive results are not listed. The source holds several records for some structures; these can differ, active in one and inactive in another. Activity calls are given as the source filed them. Unless noted, calls come from the whole dose curve; as a rule, active = well fitted curve in the direction sought with a large enough effect in the repeat runs; inconclusive = weak or mixed curves; inactive = no such curve, though single readings can be large; an effect the other way counts as inactive or inconclusive.
% is set by controls: 0 for no effect and ±100 for the full control effect.

Sequence of Thyrotropin receptor (Homo sapiens) (P16473 whole entry, looked up): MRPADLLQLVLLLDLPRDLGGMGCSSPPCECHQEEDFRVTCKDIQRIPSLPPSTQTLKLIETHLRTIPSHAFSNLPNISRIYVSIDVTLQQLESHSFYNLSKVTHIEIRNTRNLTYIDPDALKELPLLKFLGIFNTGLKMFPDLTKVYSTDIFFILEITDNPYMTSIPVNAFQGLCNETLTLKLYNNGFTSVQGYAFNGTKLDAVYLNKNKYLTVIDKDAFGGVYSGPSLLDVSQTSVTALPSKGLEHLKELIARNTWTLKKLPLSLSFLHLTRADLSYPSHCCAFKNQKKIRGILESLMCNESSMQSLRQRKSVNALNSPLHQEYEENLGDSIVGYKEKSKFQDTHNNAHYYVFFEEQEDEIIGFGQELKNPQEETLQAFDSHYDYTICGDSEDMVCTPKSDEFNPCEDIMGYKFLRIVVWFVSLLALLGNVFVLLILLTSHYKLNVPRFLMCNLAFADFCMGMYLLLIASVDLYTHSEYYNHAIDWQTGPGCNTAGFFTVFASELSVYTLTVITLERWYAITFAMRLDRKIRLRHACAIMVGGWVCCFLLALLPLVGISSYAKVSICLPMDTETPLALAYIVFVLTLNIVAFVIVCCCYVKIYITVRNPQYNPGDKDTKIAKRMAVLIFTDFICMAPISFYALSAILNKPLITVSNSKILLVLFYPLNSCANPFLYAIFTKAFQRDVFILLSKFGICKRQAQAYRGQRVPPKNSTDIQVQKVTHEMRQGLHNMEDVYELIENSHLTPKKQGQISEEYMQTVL
Sequence of Luciferin 4-monooxygenase (Photinus pyralis) (P08659 whole entry, looked up): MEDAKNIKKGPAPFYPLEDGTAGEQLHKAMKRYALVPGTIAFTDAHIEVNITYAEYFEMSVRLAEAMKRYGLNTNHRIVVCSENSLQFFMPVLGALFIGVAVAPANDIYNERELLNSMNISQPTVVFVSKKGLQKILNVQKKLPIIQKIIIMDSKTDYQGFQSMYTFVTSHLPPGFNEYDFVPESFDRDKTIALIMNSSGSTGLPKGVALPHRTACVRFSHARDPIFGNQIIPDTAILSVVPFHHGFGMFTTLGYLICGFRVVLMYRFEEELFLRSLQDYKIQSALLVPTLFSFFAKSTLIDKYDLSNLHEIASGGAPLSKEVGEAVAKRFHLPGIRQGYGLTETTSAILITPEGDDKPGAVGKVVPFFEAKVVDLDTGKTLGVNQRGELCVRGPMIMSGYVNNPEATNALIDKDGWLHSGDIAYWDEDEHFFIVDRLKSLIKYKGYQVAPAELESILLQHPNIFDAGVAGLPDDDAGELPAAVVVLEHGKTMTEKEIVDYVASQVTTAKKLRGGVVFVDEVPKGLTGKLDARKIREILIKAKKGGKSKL
Sequence of Nuclear receptor subfamily 1 group I member 3 (Homo sapiens) (Q14994 whole entry, looked up): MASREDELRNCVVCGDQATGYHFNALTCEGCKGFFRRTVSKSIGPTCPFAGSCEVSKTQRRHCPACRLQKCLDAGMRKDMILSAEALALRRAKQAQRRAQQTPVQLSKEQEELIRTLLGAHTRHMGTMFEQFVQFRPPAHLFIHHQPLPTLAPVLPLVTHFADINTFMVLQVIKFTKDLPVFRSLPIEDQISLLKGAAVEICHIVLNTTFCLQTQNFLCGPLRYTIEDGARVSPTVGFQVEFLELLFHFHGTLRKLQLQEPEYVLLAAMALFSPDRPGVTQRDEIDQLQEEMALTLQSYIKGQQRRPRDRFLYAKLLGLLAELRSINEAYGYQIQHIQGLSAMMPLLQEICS

Take `O=C(Cl)c1ccc(C(=O)Cl)cc1`: the Potency entry in experiment [1], in experiment [2], in [3], in [4], in experiment [5] and in [6] was “inactive” each time. In addition, the Potency entry in experiment [7], in experiment [8], in experiment [9], in experiment [11], in [12] and in experiment [13] was “inactive” in each case. The Potency result in experiment [14] and in [15] was “inactive” each time. The result in [10] was inactive.

Regarding `NC1CCCCC1N` (stereo not drawn), the Potency result in [1], in [2], in experiment [3], in [4], in experiment [5] and in [16] was “inactive” each time. Moreover, the Potency result in experiment [17], in [7], in [8], in [9], in experiment [11] and in experiment [18] was “inactive” in each case. The Potency entry in experiment [12], in [13], in experiment [14] and in experiment [15] was “inactive” each time. Besides, in [10], the call was inactive. The activity change, positive = activation in experiment [19] (at 92.4 µM (top of the series)) was 1.49% (inactive) and 5.92% (inactive).

Turning to `CCN(CC)CCNC(=O)c1ccc(N)cc1`, the Potency entry in [1], in experiment [20], in experiment [2], in experiment [3], in experiment [6] and in experiment [7] was “inactive” throughout. The Potency entry in [8], in [9], in experiment [11], in [12], in experiment [13] and in experiment [14] was “inactive” each time. Besides, the Potency entry in [15] was “inactive”.

On to `CCOC(=O)CC(=O)OCC`, for which the Potency result in experiment [1], in experiment [20], in experiment [2], in [3], in experiment [6] and in experiment [7] was “inactive” each time. Further, the Potency entry in [8], in [9], in [11], in experiment [12], in [13] and in experiment [14] was “inactive” in each case. Besides, the Potency entry in experiment [15] is “inactive”. Moreover, the call in experiment [10] was inactive.

As for `NCCNCCNCCN`, the Potency entry in experiment [1], in [2], in [3], in experiment [4], in experiment [5] and in [6] was “inactive” throughout. Moreover, the Potency result in experiment [7], in experiment [8], in [9], in experiment [11], in experiment [18] and in experiment [12] was “inactive” throughout. In addition, the Potency result in experiment [13], in experiment [14] and in experiment [15] was “inactive” throughout. For the same compound, the outcome in experiment [10] was inactive. Also, in experiment [19] (at 42.5 µM (top of the series)), the activity change, positive = activation is 0.597% (inactive).

For the compound `CC(CN1c2ccccc2Sc2ccccc21)N(C)C` (stereo not drawn), the Potency in experiment [1] is 69.3 µM (active) and 61.1 µM (active); in experiment [2] it was 54.5 µM (active); in experiment [8] it was 39.3 µM (active); in [18], 61.8 µM (active) and 68.6 µM (active) and inactive; in experiment [13], 39.3 µM (active) and 43.6 µM (active) and 6.01 µM (active). The Potency result in experiment [20], in experiment [4], in experiment [5], in experiment [16], in experiment [17] and in experiment [7] was “inactive” each time. In addition, the Potency result in experiment [9], in experiment [14] and in experiment [15] was “inactive” throughout. Besides, the activity change, positive = activation is -5.06% (inactive) in experiment [19] (at 42.5 µM (top of the series)); -81.8% (inactive) and -69.4% (inactive) in experiment [19] (at 92.4 µM (top of the series)).
